The nature of test [1]: NCI Yeast Anticancer Drug Screen. Data for the rad50 strain (AID 155).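 Note: 0% = growth of vehicle-only cultures of the same strain.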 The note with it: S. cerevisiae rad50 strain growth inhibition, hits give high values. The method in brief:
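Inhibition values express reduced yeast growth in compound-treated cultures relative to vehicle-treated controls.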

Test [2] in a line: NCI Yeast Anticancer Drug Screen. Data for the mec2-1 strain (AID 157). The note with it: S. cerevisiae mec2-1 strain, hits give high values. The procedure, abridged:
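Compounds were applied to mec2-1 yeast cells. Their growth was then compared with that of vehicle-treated cultures to give growth inhibition.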

Test [3] in a line: NCI Yeast Anticancer Drug Screen. Data for the sgs1 mgt1 strain (AID 161).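 Note: 0% = growth of cultures given vehicle only.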 Particulars: S. cerevisiae sgs1 mgt1 strain, hits give high values. The method in brief: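 Yeast cells carrying a defined DNA-repair defect were exposed to test compounds. Growth inhibition was measured relative to vehicle-treated controls.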
The nature of test [4]: NCI Yeast Anticancer Drug Screen. Data for the cln2 rad14 strain (AID 165).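 Note: 0% = growth equal to vehicle treated cultures.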 The note with it: S. cerevisiae cln2 rad14 strain, hits give high values. The procedure, abridged: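 Strain: cln2 rad14 yeast, altered in cell cycle control and DNA damage repair. Read-out: growth inhibition vs vehicle.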
Test [5] is described as follows: NCI Yeast Anticancer Drug Screen. Data for the bub3 strain (AID 167). The note with it: S. cerevisiae bub3 mutant strain, hits give high values. The method in brief: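 Steps: expose the mutant yeast strain to compound; grow alongside vehicle-treated cultures; measure growth; express inhibition against the vehicle cultures.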
The nature of test [6]: NCI Yeast Anticancer Drug Screen. Data for the mlh1 rad18 strain (AID 175). Particulars: S. cerevisiae mlh1 rad18 strain growth inhibition, hits give high values. The procedure, abridged: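 A repair-deficient yeast strain is exposed to test compound, and growth is scored relative to vehicle-treated controls.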
The mark [7] stands for this setting: at 5.0 µM (retest, dose inferred, filed as 0.5).
Setting [8] is: at 50.0 µM (retest, dose inferred, filed as 5.0).

Each structure is given as a SMILES string. About 79,000 compounds went through this panel and 15% of them were active in at least one assay; those are over-represented in the sample as a whole. Values without a mark were called inactive. Activity calls are given as the source filed them. Cut-off read from the data, not from the text of the source: active = growth inhibition above about 70%; inactive = the rest.

`COC(=O)c1cccc2cccc(C(=O)Nc3ccc(Cl)cc3)c12`: the growth inhibition is 68% in test [1] (setting [7]); 99% (active) in test [1] (setting [8]); 90.2% (active) in test [1] (at 50.0 µM); 67% in test [2] (setting [7]); 100% (active) in test [2] (setting [8]); 93% (active) in test [2] (at 50.0 µM). The growth inhibition is 58% in test [3] (setting [7]); 100% (active) in test [3] (setting [8]); 92.3% (active) in test [3] (at 50.0 µM); 42% in test [4] (setting [7]); 99% (active) in test [4] (setting [8]); 92% (active) in test [4] (at 50.0 µM). For the same molecule, the growth inhibition in test [5] (setting [7]) was 82% (active); in test [5] (setting [8]), 82% (active); in test [5] (at 50.0 µM) it was 91.9% (active); in test [6] (setting [7]) it was 87% (active); in test [6] (setting [8]), 99% (active); in test [6] (at 50.0 µM) it was 90.3% (active).

`CC(=O)OCC(=O)[C@@]1(O)CC[C@H]2[C@@H]3CCC4=CC(=O)C=C[C@]4(C)[C@@]3(F)[C@@H](O)C[C@@]21C`: the growth inhibition is -27% in test [1] (setting [7]); 41% in test [1] (setting [8]); 0.4% in test [1] (at 50.0 µM); 1% in test [2] (setting [7]); 16% in test [2] (setting [8]); -2.8% in test [2] (at 50.0 µM). Also, the growth inhibition in test [3] (setting [7]) is -4%; in test [3] (setting [8]) it was 59%; in test [3] (at 50.0 µM), 17.4%; in test [4] (setting [7]) it was -6%; in test [4] (setting [8]), 5%; in test [4] (at 50.0 µM), 66.2%. Also, the growth inhibition in test [5] (setting [7]) was -2%; in test [5] (setting [8]), 51%; in test [5] (at 50.0 µM), 17.6%; in test [6] (setting [7]), -3%; in test [6] (setting [8]), 71% (active); in test [6] (at 50.0 µM), 15.6%.

Turning to `Cn1cc(C2=CC(=O)C=CC2=O)c2ccccc21`, the growth inhibition is 0% in test [1] (setting [7]); 97% (active) in test [1] (setting [8]); 98.1% (active) in test [1] (at 50.0 µM); 8% in test [2] (setting [7]); 99% (active) in test [2] (setting [8]); 98.6% (active) in test [2] (at 50.0 µM). In addition, the growth inhibition in test [3] (setting [7]) is 4%; in test [3] (setting [8]) it was 98% (active); in test [3] (at 50.0 µM), 98.8% (active); in test [4] (setting [7]), -2%; in test [4] (setting [8]), 98% (active); in test [4] (at 50.0 µM), 98.2% (active). Further, the growth inhibition in test [5] (setting [7]) is -4%; in test [5] (setting [8]), 97% (active); in test [5] (at 50.0 µM) it was 98.2% (active); in test [6] (setting [7]), 2%; in test [6] (setting [8]), 98% (active); in test [6] (at 50.0 µM) it was 98.5% (active).

On to `CCCc1cc(=O)oc2c3c(c4c(c12)OC(C)(C)CC4)O[C@H](C)[C@@H](C)[C@H]3O`, for which the growth inhibition was 8% in test [1] (setting [7]); 94% (active) in test [1] (setting [8]); 83.5% (active) in test [1] (at 50.0 µM); 17% in test [2] (setting [7]); 97% (active) in test [2] (setting [8]); 90.5% (active) in test [2] (at 50.0 µM). Besides, the growth inhibition in test [3] (setting [7]) was 14%; in test [3] (setting [8]) it was 96% (active); in test [3] (at 50.0 µM) it was 89.2% (active); in test [4] (setting [7]), 18%; in test [4] (setting [8]), 95% (active); in test [4] (at 50.0 µM), 88.7% (active). The growth inhibition in test [5] (setting [7]) is 23%; in test [5] (setting [8]), 96% (active); in test [5] (at 50.0 µM), 86.8% (active); in test [6] (setting [7]) it was 10%; in test [6] (setting [8]) it was 95% (active); in test [6] (at 50.0 µM) it was 86.5% (active).

Take `CCOC(=O)CCc1ccc(OC)c(OC)c1`: the growth inhibition in test [1] (setting [7]) was 1%; in test [1] (setting [8]), -2%; in test [1] (at 50.0 µM), -9.55%; in test [2] (setting [7]), 16%; in test [2] (setting [8]) it was -4%; in test [2] (at 50.0 µM) it was 23%. Also, the growth inhibition in test [3] (setting [7]) is 0%; in test [3] (setting [8]), -2%; in test [3] (at 50.0 µM), 22.9%; in test [4] (setting [7]) it was 3%; in test [4] (setting [8]), -8%; in test [4] (at 50.0 µM), 38.7%. The growth inhibition in test [5] (setting [7]) was -2%; in test [5] (setting [8]), 19%; in test [5] (at 50.0 µM), 17.4%; in test [6] (setting [7]) it was 2%; in test [6] (setting [8]), -1%; in test [6] (at 50.0 µM), -5.15%.

For `CCCCCCCCCC(=O)NN=C(C)C`, the growth inhibition in test [1] (setting [7]) is -129%; in test [1] (setting [8]), 54%; in test [1] (at 50.0 µM), 93.1% (active); in test [2] (setting [7]) it was -49%; in test [2] (setting [8]), 45%; in test [2] (at 50.0 µM) it was 83.2% (active). Also, the growth inhibition in test [3] (setting [7]) was -59%; in test [3] (setting [8]), 75% (active); in test [3] (at 50.0 µM) it was -2.75%; in test [4] (setting [7]), -67%; in test [4] (setting [8]), 81% (active); in test [4] (at 50.0 µM), 88.2% (active). For the same molecule, the growth inhibition in test [5] (setting [7]) was -72%; in test [5] (setting [8]), 41%; in test [5] (at 50.0 µM) it was 88% (active); in test [6] (setting [7]), -131%; in test [6] (setting [8]) it was 46%; in test [6] (at 50.0 µM) it was 90.8% (active).

Take `CC(=O)ON=C1C=CC(=C(C#N)c2ccccc2)C=C1`: the growth inhibition in test [1] (setting [7]) is 44%; in test [1] (setting [8]), 99% (active); in test [1] (at 50.0 µM), 97.2% (active); in test [2] (setting [7]), 41%; in test [2] (setting [8]) it was 100% (active); in test [2] (at 50.0 µM), 99.1% (active). In addition, the growth inhibition in test [3] (setting [7]) is 46%; in test [3] (setting [8]), 100% (active); in test [3] (at 50.0 µM), 64.1%; in test [4] (setting [7]), 88% (active); in test [4] (setting [8]), 100% (active); in test [4] (at 50.0 µM) it was 98.2% (active). The growth inhibition in test [5] (setting [7]) is 72% (active); in test [5] (setting [8]), 100% (active); in test [5] (at 50.0 µM), 66.3%; in test [6] (setting [7]), 49%; in test [6] (setting [8]), 99% (active); in test [6] (at 50.0 µM) it was 99.5% (active).

As for `C/C(=C/c1ccccc1)C(=O)C1C(c2ccccc2)CC(O)C(C)C1c1ccccc1` (configuration not stated), the growth inhibition was 11% in test [1] (setting [7]); 86% (active) in test [1] (setting [8]); 82.2% (active) in test [1] (at 50.0 µM); 1% in test [2] (setting [7]); 81% (active) in test [2] (setting [8]); 91.2% (active) in test [2] (at 50.0 µM). For the same molecule, the growth inhibition in test [3] (setting [7]) is 10%; in test [3] (setting [8]) it was 86% (active); in test [3] (at 50.0 µM), 82.3% (active); in test [4] (setting [7]), -4%; in test [4] (setting [8]), 89% (active); in test [4] (at 50.0 µM), 88.4% (active). For the same molecule, the growth inhibition in test [5] (setting [7]) was -5%; in test [5] (setting [8]), 82% (active); in test [5] (at 50.0 µM), 77.8% (active); in test [6] (setting [7]), 16%; in test [6] (setting [8]), 90% (active); in test [6] (at 50.0 µM) it was 86.5% (active).

As to `C[C@]12CC[C@H](O)C[C@@H]1CC[C@@H]1[C@@H]2C(=O)C[C@]2(C)C3=CC(=O)O[C@H]3C[C@@H]12`, the growth inhibition is 40% in test [1] (setting [7]); 97% (active) in test [1] (setting [8]); 98.2% (active) in test [1] (at 50.0 µM); 27% in test [2] (setting [7]); 98% (active) in test [2] (setting [8]); 91% (active) in test [2] (at 50.0 µM). The growth inhibition is 32% in test [3] (setting [7]); 98% (active) in test [3] (setting [8]); 94% (active) in test [3] (at 50.0 µM); -3% in test [4] (setting [7]); 94% (active) in test [4] (setting [8]); 57.6% in test [4] (at 50.0 µM). Besides, the growth inhibition is 11% in test [5] (setting [7]); 97% (active) in test [5] (setting [8]); 92.6% (active) in test [5] (at 50.0 µM); 34% in test [6] (setting [7]); 98% (active) in test [6] (setting [8]); 96.8% (active) in test [6] (at 50.0 µM).

Source of the values: PubChem BioAssay (NCI).
